Several values for one entry are separate records, joined by “and”; a condition that tells them apart may be missing. Equal values may be shown once. Records with an inconclusive call do not appear. More than one record can exist for a structure, and the calls need not agree. Activity calls are given as the source filed them. Unless noted, calls follow the shape of the dose curve; as a rule, active = well fitted curve in the direction sought with a large enough effect in the repeat runs; inconclusive = weak or mixed curves; inactive = no such curve, though single readings can be large; an effect the other way counts as inactive or inconclusive.
What was measured:
[1] = molecular target: Aryl hydrocarbon receptor (Homo sapiens) (UniProt P35869); assay: qHTS assay to identify small molecule that activate the aryl hydrocarbon receptor (AhR) signaling pathway (AID 743085); also: nearly all actives have a fitted effect of over 15% in size; also: potency is read from the fitted curve at half-maximal effect;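 as to activation: HG2L7.5c1 human HepG2 liver cells with stably integrated DRE-driven firefly reporter; series mostly up to about 70 µM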
Chain of Aryl hydrocarbon receptor (Homo sapiens) (P35869 whole entry, looked up): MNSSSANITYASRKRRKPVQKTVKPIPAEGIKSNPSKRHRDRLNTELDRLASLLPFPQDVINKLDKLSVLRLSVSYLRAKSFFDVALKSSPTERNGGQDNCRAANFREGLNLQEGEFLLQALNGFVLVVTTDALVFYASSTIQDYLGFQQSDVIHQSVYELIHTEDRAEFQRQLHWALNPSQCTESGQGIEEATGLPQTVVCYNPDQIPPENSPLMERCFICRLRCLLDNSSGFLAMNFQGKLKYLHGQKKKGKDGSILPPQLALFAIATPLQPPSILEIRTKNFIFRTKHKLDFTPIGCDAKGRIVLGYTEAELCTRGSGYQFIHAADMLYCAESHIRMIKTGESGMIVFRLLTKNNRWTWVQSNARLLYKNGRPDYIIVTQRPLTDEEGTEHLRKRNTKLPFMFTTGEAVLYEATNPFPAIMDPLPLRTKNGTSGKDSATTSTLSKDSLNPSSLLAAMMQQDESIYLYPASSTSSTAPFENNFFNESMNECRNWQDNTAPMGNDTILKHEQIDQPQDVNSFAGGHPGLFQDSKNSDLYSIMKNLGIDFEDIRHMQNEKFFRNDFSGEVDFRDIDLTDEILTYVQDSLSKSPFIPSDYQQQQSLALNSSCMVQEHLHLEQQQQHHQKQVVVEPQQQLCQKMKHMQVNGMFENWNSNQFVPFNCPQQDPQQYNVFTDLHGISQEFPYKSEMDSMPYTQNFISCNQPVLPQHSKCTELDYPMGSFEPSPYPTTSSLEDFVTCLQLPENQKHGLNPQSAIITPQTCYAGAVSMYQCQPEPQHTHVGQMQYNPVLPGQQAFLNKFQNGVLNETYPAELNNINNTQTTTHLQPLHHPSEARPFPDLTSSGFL
Summary of the method: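 HepG2 cells (HG2L7.5c1) stably carrying a firefly luciferase reporter driven by 20 dioxin responsive elements were exposed to compound for 24 h at 37C after a 5 h settling period; luminescence rise (ONE-Glo) indicated activation.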

[2] = molecular target: Peroxisome proliferator-activated receptor gamma (Homo sapiens) (UniProt P37231); assay: qHTS assay to identify small molecule agonists of the peroxisome proliferator-activated receptor gamma (PPARg) signaling pathway (AID 743094; active = well fitted activation curve with a large enough effect in the signal ratio in the repeat runs, not every such curve was filed as active; the % refers to the signal ratio)
Chain of Peroxisome proliferator-activated receptor gamma (Homo sapiens) (P37231 whole entry, looked up): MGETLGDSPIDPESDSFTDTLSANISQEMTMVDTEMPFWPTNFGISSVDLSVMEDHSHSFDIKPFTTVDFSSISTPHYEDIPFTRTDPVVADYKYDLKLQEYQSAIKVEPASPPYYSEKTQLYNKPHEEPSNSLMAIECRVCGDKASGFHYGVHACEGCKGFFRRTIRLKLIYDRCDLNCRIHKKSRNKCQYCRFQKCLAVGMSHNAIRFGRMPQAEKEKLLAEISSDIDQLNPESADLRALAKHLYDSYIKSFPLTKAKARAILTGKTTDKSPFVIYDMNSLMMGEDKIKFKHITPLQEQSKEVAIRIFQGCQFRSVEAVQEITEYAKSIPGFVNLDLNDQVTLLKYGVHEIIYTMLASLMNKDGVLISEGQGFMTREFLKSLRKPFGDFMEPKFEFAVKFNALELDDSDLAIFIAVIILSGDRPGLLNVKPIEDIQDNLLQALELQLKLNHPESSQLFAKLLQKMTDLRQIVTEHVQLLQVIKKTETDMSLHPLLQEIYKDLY
Summary of the method: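 HEK293H PPARg-bla cells, 5 h settle at 37C/5% CO2; compound (DMSO) 17 h, 37C; B/G FRET substrate 1 h RT; fluorescence intensity read-out. qHTS format.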

[3] = molecular target: Peroxisome proliferator-activated receptor gamma (Homo sapiens) (UniProt P37231); assay: qHTS assay to identify small molecule antagonists of the peroxisome proliferator-activated receptor gamma (PPARg) signaling pathway (AID 743191; calls by dose curve; also: series mostly up to about 63 µM; nearly all actives have a fitted effect of over 30% in size)
Summary of the method: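 GeneBLAzer PPARg UAS-bla HEK293H cells, 5 h post-plating, exposed to compounds 17 h at 37C. LiveBLAzer B/G FRET substrate added for 1 h at room temperature; beta-lactamase reporter read by fluorescence intensity.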

[4] = qHTS assay to identify small molecule antagonists of the peroxisome proliferator-activated receptor gamma (PPARg) signaling pathway - cell viability counter screen (AID 743194); also: nearly all actives have a fitted effect of over 55% in size; also: potency is read from the fitted curve at half-maximal effect
Summary of the method: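 Cytotoxicity counter screen in PPARg-bla HEK293H cells, same wells as reporter assay. Compounds plus 50 nM rosiglitazone (final) for 17 h at 37 C, then viability read by CellTiter-Glo luminescence.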

[5] = qHTS assay for small molecule agonists of the antioxidant response element (ARE) signaling pathway (AID 743202; active = well fitted activation curve with a large enough effect in the signal ratio in the repeat runs, not every such curve was filed as active; the % refers to the signal ratio; also: potency is read from the fitted curve at half-maximal effect)
Summary of the method: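 HepG2 ARE-bla reporter line, 2,000 cells/well; 5 h preincubation 37 C/5% CO2; compound (DMSO) 16 h 37 C; B/G FRET substrate 2 h RT; fluorescence intensity.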

[6] = qHTS assay for small molecule agonists of the antioxidant response element (ARE) signaling pathway - cell viability counter screen (AID 743203; calls by dose curve; also: nearly all actives have a fitted effect of over 55% in size; also: potency is read from the fitted curve at half-maximal effect)
Summary of the method: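 Luminescence read-out (CellTiter-Glo, 30 min at room temperature) measured cell viability in the same wells as the ARE beta-lactamase reporter. HepG2 ARE-bla cells were treated with compounds for 16 hrs at 37C/5% CO2.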

[7] = qHTS assay for small molecule activators of the heat shock response signaling pathway - cell viability counter screen (AID 743209); also: nearly all actives have a fitted effect of over 50% in size
Summary of the method: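 HSE-bla HeLa; 1500 cells/well; overnight 37 C, 5% CO2; compound 5 h 37 C; LiveBLAzer B/G substrate 2.5 h RT; CellTiter-Glo 30 min RT; luminescence.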

[8] = qHTS assay for small molecule activators of the heat shock response signaling pathway (AID 743210; active = well fitted activation curve with a large enough effect in the signal ratio in the repeat runs, with a control signal flat, not every such curve was filed as active; the % refers to the signal ratio; also: potency is read from the fitted curve at half-maximal effect;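 as to activation: HeLa cells with beta-lactamase reporter driven by heat shock elements; series mostly up to about 63 µM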)
Summary of the method: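 Beta-lactamase reporter read-out: FRET substrate fluorescence after 2.5 h at RT, following 5 h compound treatment at 37 C of HeLa cells carrying HSE-driven bla reporter; quantitative HTS format.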

[9] = qHTS assay to identify small molecule agonists of the peroxisome proliferator-activated receptor delta (PPARd) signaling pathway - cell viability counter screen (AID 743211); also: nearly all actives have a fitted effect of over 55% in size
Summary of the method: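 PPARd-bla HEK293H cells (UAS-beta-lactamase reporter) were treated with compounds for 17 h at 37 C. Viability was then read in the same wells by CellTiter-Glo luminescence after 30 min at room temperature.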

[10] = molecular target: Peroxisome proliferator-activated receptor delta (Homo sapiens) (UniProt Q03181); assay: qHTS assay to identify small molecule agonists of the peroxisome proliferator-activated receptor delta (PPARd) signaling pathway (AID 743212; calls by dose curve)
Chain of Peroxisome proliferator-activated receptor delta (Homo sapiens) (Q03181 whole entry, looked up): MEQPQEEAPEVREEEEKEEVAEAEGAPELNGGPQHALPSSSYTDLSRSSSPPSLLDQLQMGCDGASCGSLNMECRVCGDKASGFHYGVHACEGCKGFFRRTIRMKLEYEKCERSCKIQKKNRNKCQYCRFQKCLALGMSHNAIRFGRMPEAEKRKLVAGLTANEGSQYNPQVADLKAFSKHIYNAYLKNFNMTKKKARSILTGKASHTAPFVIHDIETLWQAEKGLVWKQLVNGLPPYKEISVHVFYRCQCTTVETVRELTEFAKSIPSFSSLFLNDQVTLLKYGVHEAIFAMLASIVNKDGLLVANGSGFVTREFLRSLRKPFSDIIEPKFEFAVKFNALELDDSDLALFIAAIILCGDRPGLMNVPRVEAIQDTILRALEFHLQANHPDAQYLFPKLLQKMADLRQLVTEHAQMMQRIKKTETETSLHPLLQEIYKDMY
Summary of the method: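 Read-out: beta-lactamase FRET fluorescence after 2 h room-temperature incubation with LiveBLAzer B/G substrate. Cells were HEK293H carrying a UAS-bla reporter for PPARd, treated at 37 C with DMSO-dissolved compounds.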

[11] = qHTS assay to identify small molecule agonists of the farnesoid-X-receptor (FXR) signaling pathway - cell viability counter screen (AID 743218); also: nearly all actives have a fitted effect of over 45% in size; also: potency is read from the fitted curve at half-maximal effect
Summary of the method: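 Luminescence from CellTiter-Glo, read after 30 min at RT, reports viability of GeneBLAzer FXR-UAS-bla HEK 293T cells treated 16 h with compounds in the wells used for the beta-lactamase reporter.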

[12] = qHTS assay to identify small molecule antagonists of the farnesoid-X-receptor (FXR) signaling pathway - cell viability counter screen (AID 743221; active = well fitted cell-killing curve with a large enough effect in the repeat runs, not every such curve was filed as active; also: nearly all actives have a fitted effect of over 50% in size; also: potency is read from the fitted curve at half-maximal effect)
Summary of the method: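 FXR-UAS-bla HEK 293T cells were treated with test compounds plus chenodeoxycholic acid (50 uM final) for 16 h at 37 C. Cell viability in the same wells was then read as CellTiter-Glo luminescence after 30 min at room temperature.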

[13] = qHTS assay to identify small molecule antagonists of the peroxisome proliferator-activated receptor delta (PPARd) signaling pathway - cell viability counter screen (AID 743213); also: nearly all actives have a fitted effect of over 50% in size; also: potency is read from the fitted curve at half-maximal effect
Summary of the method: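 PPARd-bla HEK293H cells were treated with compounds plus agonist L165041 (300 nM final) for 17 h at 37 C. Viability was then read in the same wells by CellTiter-Glo luminescence after 30 min at room temperature.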

[14] = molecular target: Peroxisome proliferator-activated receptor delta (Homo sapiens) (UniProt Q03181); assay: qHTS assay to identify small molecule antagonists of the peroxisome proliferator-activated receptor delta (PPARd) signaling pathway (AID 743215; active = well fitted inhibition curve with a large enough effect in the signal ratio in the repeat runs, not every such curve was filed as active; the % refers to the signal ratio;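 also: cells stimulated with agonist L165041 at 300 nM final during compound exposure; series mostly up to about 62 µM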)
Summary of the method: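 HEK293H GeneBLAzer PPARd UAS-bla reporter cells; cpd + L165041 300 nM final, 17 h 37 C; LiveBLAzer B/G FRET substrate 2 h RT; fluorescence intensity read-out. Antagonist mode.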

[15] = molecular target: Vitamin D3 receptor (Homo sapiens) (UniProt P11473); assay: qHTS assay to identify small molecule agonists of the vitamin D receptor (VDR) signaling pathway (AID 743222; calls by dose curve)
Chain of Vitamin D3 receptor (Homo sapiens) (P11473 whole entry, looked up): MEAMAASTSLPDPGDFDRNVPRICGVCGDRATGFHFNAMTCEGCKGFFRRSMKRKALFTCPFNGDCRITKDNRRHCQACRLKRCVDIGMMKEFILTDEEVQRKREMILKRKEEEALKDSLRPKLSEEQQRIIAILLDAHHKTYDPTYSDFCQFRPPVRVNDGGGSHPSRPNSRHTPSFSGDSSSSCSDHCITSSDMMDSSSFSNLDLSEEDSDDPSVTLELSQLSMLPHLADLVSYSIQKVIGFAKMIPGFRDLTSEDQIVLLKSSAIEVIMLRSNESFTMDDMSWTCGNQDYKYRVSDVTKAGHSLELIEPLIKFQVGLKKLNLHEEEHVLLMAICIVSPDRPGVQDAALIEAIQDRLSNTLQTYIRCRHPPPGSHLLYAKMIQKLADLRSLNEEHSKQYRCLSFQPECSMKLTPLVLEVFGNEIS
Summary of the method: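 Beta-lactamase reporter readout (LiveBLAzer B/G FRET, 2 h RT) in VDR-bla cells after 16 h compound treatment at 37C, 5% CO2; cells pre-incubated 4 h before pin transfer of DMSO solutions.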

[16] = molecular target: Vitamin D3 receptor (Homo sapiens) (UniProt P11473); assay: qHTS assay to identify small molecule antagonists of the vitamin D receptor (VDR) signaling pathway (AID 743223; active = well fitted inhibition curve with a large enough effect in the signal ratio in the repeat runs, not every such curve was filed as active; the % refers to the signal ratio)
Summary of the method: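 VDR-bla cells were plated, incubated 4 h at 37C, then given compound and 1alpha,25-dihydroxyvitamin D3 (3 nM final). After 16 h at 37C, LiveBLAzer B/G FRET substrate was added for 2 h at room temperature and fluorescence read.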

[17] = qHTS assay to identify small molecule agonists of the vitamin D receptor (VDR) signaling pathway - cell viability counter screen (AID 743224); also: nearly all actives have a fitted effect of over 50% in size; also: potency is read from the fitted curve at half-maximal effect
Summary of the method: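 Cytotoxicity counter screen: VDR-bla cells, 16 h compound exposure at 37C, 5% CO2; CellTiter-Glo luminescence, 30 min RT, same wells as bla read.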

[18] = qHTS assay to identify small molecule that activate the aryl hydrocarbon receptor (AhR) signaling pathway - cell viability counter screen (AID 743086); also: nearly all actives have a fitted effect of over 45% in size; also: potency is read from the fitted curve at half-maximal effect
Summary of the method: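 HepG2-AhR-luc (HG2L7.5c1) cells, 4000/well, treated 24 h at 37 C with compound; viability measured as CellTiter-Fluor fluorescence after 30 min in the same wells as the luciferase read.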

[19] = molecular target: Bile acid receptor (Homo sapiens) (UniProt Q96RI1); assay: qHTS assay to identify small molecule antagonists of the farnesoid-X-receptor (FXR) signaling pathway (AID 743217; active = well fitted inhibition curve with a large enough effect in the signal ratio in the repeat runs, not every such curve was filed as active; the % refers to the signal ratio)
Chain of Bile acid receptor (Homo sapiens) (Q96RI1 whole entry, looked up): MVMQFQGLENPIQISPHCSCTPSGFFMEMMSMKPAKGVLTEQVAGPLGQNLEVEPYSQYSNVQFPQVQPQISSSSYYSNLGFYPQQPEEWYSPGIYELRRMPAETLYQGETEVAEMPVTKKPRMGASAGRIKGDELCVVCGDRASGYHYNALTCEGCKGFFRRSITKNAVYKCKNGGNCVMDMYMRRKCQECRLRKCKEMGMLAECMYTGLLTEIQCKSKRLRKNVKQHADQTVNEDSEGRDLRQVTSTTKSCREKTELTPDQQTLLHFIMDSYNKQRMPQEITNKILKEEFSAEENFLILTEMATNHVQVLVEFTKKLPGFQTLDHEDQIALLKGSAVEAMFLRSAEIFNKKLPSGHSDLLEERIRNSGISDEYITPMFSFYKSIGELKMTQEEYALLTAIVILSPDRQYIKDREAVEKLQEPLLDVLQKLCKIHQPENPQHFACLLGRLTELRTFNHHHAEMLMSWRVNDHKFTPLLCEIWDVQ
Summary of the method: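 Read-out: beta-lactamase FRET fluorescence (LiveBLAzer B/G substrate, 2 h, room temperature) in GeneBLAzer FXR-UAS-bla HEK 293T cells. Compounds were co-dosed with 50 uM chenodeoxycholic acid (final) and incubated 16 h at 37 °C.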

[20] = molecular target: Bile acid receptor (Homo sapiens) (UniProt Q96RI1); assay: qHTS assay to identify small molecule agonists of the farnesoid-X-receptor (FXR) signaling pathway (AID 743220; active = well fitted activation curve with a large enough effect in the signal ratio in the repeat runs, not every such curve was filed as active; the % refers to the signal ratio)
Summary of the method: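 FXR-UAS-bla HEK 293T cells carrying a UAS-driven beta-lactamase reporter were plated for 5 h at 37C/5% CO2, then exposed to DMSO-dissolved Tox21 10K compounds for 16 h at 37C. A LiveBLAzer B/G FRET substrate was loaded for 2 h at room temperature before fluorescence reading.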

Measured: Potency

CC[C@@H](CO)NCCN[C@@H](CC)CO
inactive: [1] | [2] | [3] | [4] | [5] | [6] | [7] | [8] | [9] | [10] | [11] | [12]

O=c1[nH][nH]c(=O)c2cc([N+](=O)[O-])ccc12
inactive: [1] | [2] | [3] | [4] | [5] | [6] | [8] | [9] | [10] | [13] | [14] | [11] | [12] | [15] | [16] | [17]

CCCCCCCCCCCC(=O)OCC(O)CO (stereo not given)
inactive: [1] | [18] | [4] | [5] | [6] | [11] | [16]

COC(OC)OC
inactive: [1] | [18] | [4] | [5] | [6] | [7] | [8] | [9] | [11] | [15] | [16] | [17]

O=C(O)c1cccc(C[C@@H]2COc3ccc(OCc4nc5cc(F)ccc5s4)cc3[C@@H]2O)c1
inactive: [1] | [18] | [7] | [8] | [9] | [13] | [11] | [12] | [15] | [16] | [17]

O=C(O)CNC(=O)c1ccccc1I
inactive: [1] | [2] | [3] | [4] | [5] | [6] | [8] | [9] | [10] | [13] | [14] | [19] | [11] | [12] | [15] | [17]

O[C@@H](CNC[C@H](O)[C@H]1CCc2cc(F)ccc2O1)[C@@H]1CCc2cc(F)ccc2O1
active: [18] 26.6 µM | [4] 29.8 µM | [6] 21.1 µM | [13] 23.7 µM | [11] 13.3 µM | [12] 29.8 µM | [17] 21.1 µM
inactive: [1] | [7] | [8]

CCCCCC
inactive: [1] | [18] | [4] | [5] | [6] | [7] | [8] | [13] | [19] | [11] | [12] | [17]

CCCCCCOC(=O)CCCCC
inactive: [1] | [2] | [3] | [4] | [5] | [6] | [7] | [8] | [9] | [11] | [12] | [15] | [16] | [17]

CC(=O)OCCC1CCCCC1
inactive: [1] | [2] | [3] | [4] | [5] | [6] | [7] | [8] | [9] | [10] | [13] | [14] | [11] | [12] | [15] | [16] | [17]

CCCCCCC(CO)CCCC (stereo not given)
inactive: [1] | [18] | [2] | [5] | [7] | [8] | [10] | [13] | [14] | [12] | [15] | [16] | [17]

CC(=O)OCC(C)C
inactive: [1] | [2] | [3] | [4] | [5] | [6] | [7] | [8] | [13] | [11] | [12] | [15] | [16] | [17]

CCN(CC)CCOC(=O)C(c1ccccc1)c1ccccc1
inactive: [1] | [2] | [3] | [4] | [5] | [6] | [7] | [8] | [10] | [14] | [19] | [11] | [20] | [12] | [15] | [17]

CC(C)(C)C1(CCc2ccc(Cl)cc2)CO1 (stereo not given)
inactive: [1] | [2] | [3] | [4] | [5] | [6] | [8] | [9] | [10] | [13] | [19] | [11] | [20] | [12] | [15] | [16] | [17]

C[C@@H]1[C@H](O)[C@@H](C)/C=C/C=C\C=C\C=C\C=C\C=C\C=C\[C@H](O[C@@H]2O[C@H](C)[C@@H](O)[C@H](N)[C@@H]2O)C[C@@H]2O[C@](O)(C[C@@H](O)C[C@@H](O)[C@H](O)CC[C@@H](O)C[C@@H](O)CC(=O)O[C@H]1C)C[C@H](O)[C@H]2C(=O)O (stereo in doubt)
inactive: [1] | [18] | [2] | [4] | [6] | [8] | [11] | [12]

COc1ccc2nc(S(=O)Cc3ncc(C)c(OC)c3C)[nH]c2c1 (stereo not given)
inactive: [2] | [3] | [4] | [6] | [9] | [10] | [13] | [14] | [11] | [12] | [15] | [16] | [17]
30.5 µM (active) and inactive: [8]
active: [1] 48 µM | [5] 17 µM and 16.8 µM

CCCCCCCCCCCCCC(=O)OCC(O)CO (stereo not given)
inactive: [1] | [18] | [4] | [5] | [7] | [8] | [10] | [13] | [14] | [19] | [11] | [12] | [15] | [17]

O=C(NS(=O)(=O)/C=C/c1ccccc1)c1ccc(F)cc1Cl
inactive: [1] | [18] | [4] | [6] | [7] | [8] | [10] | [14] | [11] | [12] | [17]

CCCCCc1ccco1
inactive: [1] | [18] | [4] | [10] | [13] | [14] | [11] | [12] | [15]
